Records with an inconclusive call do not appear. Activity calls are given as the source filed them. Calls come from the whole dose curve.
The compounds below were run against Vitamin D3 receptor (Homo sapiens) (UniProt P11473) (assay: qHTS assay to identify small molecule agonists of the vitamin D receptor (VDR) signaling pathway (AID 743222)). Conditions: HEK293T VDR-UAS-bla, beta-lactamase FRET ratio, 16 h; series mostly up to 63.5 µM.
Vitamin D3 receptor (Homo sapiens), sequence (P11473 whole entry, looked up): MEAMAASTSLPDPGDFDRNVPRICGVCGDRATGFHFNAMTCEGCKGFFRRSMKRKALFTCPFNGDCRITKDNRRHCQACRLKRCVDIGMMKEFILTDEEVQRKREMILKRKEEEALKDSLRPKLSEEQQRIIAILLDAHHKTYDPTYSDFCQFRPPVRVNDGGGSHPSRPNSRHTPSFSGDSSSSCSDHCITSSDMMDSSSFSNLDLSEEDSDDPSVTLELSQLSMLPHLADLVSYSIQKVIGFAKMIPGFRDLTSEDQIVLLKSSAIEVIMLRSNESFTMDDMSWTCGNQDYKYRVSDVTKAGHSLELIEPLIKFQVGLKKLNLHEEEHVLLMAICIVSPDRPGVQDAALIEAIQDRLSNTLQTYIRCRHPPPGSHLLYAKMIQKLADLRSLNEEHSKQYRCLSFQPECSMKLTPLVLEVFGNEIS
Excerpt: National Center for Advancing Translational Sciences [NCATS]
NIH Chemical Genomics Center [NCGC]
U.S. Environmental Protection Agency [EPA]
National Institutes of Environmental Health Sciences [NIEHS]
National Toxicology Program [NTP]
U.S. Food and Drug Administration [FDA]
The vitamin D receptor (VDR), a member of nuclear hormone receptor superfamily, plays a critical role in calcium homeostasis and bone metabolism. It is also involved in cell differentiation and growth, and thrombogenicity.
Tox21 Assay Protocol Summary:
VDR-bla cells were dispensed at 2,000 cells/6 uL/well into black wall/clear-bottom 1536-well plates using a Multidrop Combi (Thermo Fisher Scientific, Waltham, MA) dispenser. After the assay plates were incubated at a 37C and 5% CO2 for 4 h, 23 nL of compounds dissolved in DMSO, positive controls or DMSO only was transferred to the assay plate by a Pintool station (Kalypsys, San Diego, CA). The plates were incubated at 37C and 5% CO2 for 16 h. After 1 uL of LiveBLAzerTM B/G FRET substrate was added using a Bioraptr Flying Reagent Dispenser (FRD) workstation (Beckman Coulter, Indianapolis, IN, USA), the plates were incubated at room temperature for 2 h, and fluorescence intensity was measured by an Envision plate reader (PerkinElmer, Shelton, CT).
`CC(C)(C)c1n[nH]c(=S)n(N)c1=O` was tested, and the outcome was “inactive”.
With `CCCN1C[C@H](CSC)C[C@@H]2c3cccc4[nH]cc(c34)C[C@H]21` the outcome was “inactive”.
In the case of `O=C(NCCN1CCOCC1)c1ccc(Cl)cc1`, the outcome is reported as “inactive”.
`COC(=O)[C@@H]1[C@H]2C[C@H]3c4[nH]c5ccccc5c4CCN3C[C@@H]2CC[C@@H]1O` was tested, and the outcome was “inactive”.
For `CCCCOCCOC(=O)COc1nc(Cl)c(Cl)cc1Cl`, the outcome was “inactive”.
With `C[C@H](N)[C@H](O)c1cccc(O)c1` the outcome was “inactive”.
In the case of `Cc1cc2cc3c(C)cc(=O)oc3c(C)c2o1`, the outcome is reported as “inactive”.
`CC(C)(C)NC(N)=O` was tested, and the outcome was “inactive”.
In the case of `COc1ccc2nc(SCc3ncc(C)c(OC)c3C)[nH]c2c1`, the outcome is reported as “inactive”.
`CC(=C(CCOC(=O)C(C)C)SSC(CCOC(=O)C(C)C)=C(C)N(C=O)Cc1cnc(C)nc1N)N(C=O)Cc1cnc(C)nc1N` was tested, and the outcome was “inactive”.
For `CC1(CO)CN(c2ccccc2)NC1=O` (stereo not given), the outcome was “inactive”.
In the case of `CCc1ccc(C=O)cc1`, the outcome is reported as “inactive”.
In the case of `CCCCCCOC(=O)CC`, the outcome is reported as “inactive”.
In the case of `OCCCCC(O)CO` (stereo not given), the outcome is reported as “inactive”.
With `CCC(CC)CO` the outcome was “inactive”.
For `CN(C)C(=O)CNC(=O)Cc1ccccc1`, the outcome was “inactive”.
With `COc1ccc(C2CNC(=O)C2)cc1OC1CCCC1` (stereo not given) the outcome was “inactive”.
For `CCOc1cc([N+](=O)[O-])c(OCC)cc1N1CCOCC1`, the outcome was “inactive”.
In the case of `CCn1ccc(NS(=O)(=O)c2ccc(N)cc2)nc1=O`, the outcome is reported as “inactive”.
In the case of `O=C(NCCc1c[nH]c2ccccc12)c1cccnc1`, the outcome is reported as “inactive”.
For `C[C@H](CCC(=O)O)[C@H]1CC[C@H]2[C@@H]3C(=O)C[C@@H]4CC(=O)CC[C@]4(C)[C@H]3CC(=O)[C@]12C`, the outcome was “inactive”.
`CCOC(=O)/C=C/c1ccccc1` was tested, and the outcome was “inactive”.
In the case of `CCC(C)(CCC(C)C)C(=O)O` (stereo not given), the outcome is reported as “inactive”.
In the case of `C=CCCCCCCCCCCCC`, the outcome is reported as “inactive”.
`OC[C@H](Cc1cccc(O)c1)[C@H](CO)Cc1cccc(O)c1` was tested, and the outcome was “inactive”.
`Oc1cn2c(n1)Nc1ccc(Cl)c(Cl)c1C2` was tested, and the outcome was “inactive”.
In the case of `NCCN1CCOCC1`, the outcome is reported as “inactive”.
With `O=C1CC(c2ccc(Cl)cc2)CC(=O)N1` the outcome was “inactive”.
With `CCCCNc1ccc(C(=O)OCCN(C)C)cc1` the outcome was “inactive”.
In the case of `Nc1ccc2cc(S(=O)(=O)O)cc(O)c2c1`, the outcome is reported as “inactive”.
`Cc1ccc2ccc(Cl)cc2n1` was tested, and the outcome was “inactive”.
`O=C(O)Cc1ccc(Cl)cc1Cl` was tested, and the outcome was “inactive”.
`Nc1cccc(O)c1` was tested, and the outcome was “inactive”.
`CN=C(NC#N)Nc1ccc(C2=NNC(=O)CC2C)cc1` (stereo not given) was tested, and the outcome was “inactive”.
In the case of `Nc1nnc(-c2cccc(Cl)c2Cl)c(N)n1`, the outcome is reported as “inactive”.
`Brc1ccc(-c2ccccc2)cc1` was tested, and the outcome was “inactive”.
For `COP(=O)(OC)OC(c1ccc(Cl)cc1)P(=O)(OC)OC` (stereo not given), the outcome was “inactive”.
In the case of `CC(C)(C)OC(=O)c1ccc(O)cc1`, the outcome is reported as “inactive”.
In the case of `CNS(=O)(=O)CCc1ccc2[nH]cc(C3CCN(C)CC3)c2c1`, the outcome is reported as “inactive”.
With `C=C(C)C(=O)OCCOP(=O)(O)OCCOC(=O)C(=C)C` the outcome was “inactive”.

— PubChem BioAssay (Tox21)
